Reference: PubChem BioAssay (EPA / NIEHS)
Values joined by “and” are separate entries in the source; they are usually repeats but may differ in a detail not shown here. Equal entries are not always repeated. Active and inactive are the calls of the source. How the source made its calls: active means hit-call score of the fitted dose curve at least 0.9, where 1 is the maximum; inactive means score below 0.9.

Read-out: Interferon-inducible T-cell alpha chemoattractant (ITAC), CXCL11 (gene 6373)
Experiment: BSK_hDFCGF_ITAC: BioMAP Diversity Plus: hDFCGF Assay for Interferon-inducible T-cell alpha chemoattractant (ITAC) Biomarker Activity (AID 2284251)
Conditions: primary human foreskin fibroblasts
Method: BSK_hDFCGF is a cell-based, multiplexed-readout assay that uses foreskin fibroblast, a human skin primary cell, with measurements taken at 24 hours after chemical dosing in a 96-well plate.BSK_hDFCGF_ITAC is an assay component measured in the BSK_hDFCGF assay. It measures I-TAC antibody related to regulation of gene expression using ELISA technology.Data from the assay component BSK_hDFCGF_ITAC was analyzed at the endpoint, BSK_hDFCGF_ITAC, in the positive analysis fitting direction relative to DMSO as the negative control and baseline of activity. Using a type of binding reporter, gain or loss-of-signal activity can be used to understand protein changes. To generalize the intended target to other relatable targets, this assay endpoint is annotated to the 'cytokine' intended target family, where the subfamily is 'chemotactic factor'.
The levels of cell surface (or secreted, indicated by the prefix "s") biomarker endpoints were measured by ELISA. Overt cytotoxicity to cells in confluent adherent cultures (all systems other than the BT system) was assessed by measuring total protein levels using sulforhodamine B (SRB) staining in parallel cultures at the time of biomarker measurements, indicated as SRB endpoints. For proliferation assays for adherent cell types, individual cell types are cultured at sub-confluence and relative cell numbers quantified by SRB staining at time points optimized for each system (48 h: 3C and CASM3C systems; 72 h: BT and HDF3CGF systems; 96 h: SAg system). SRB was performed by staining cells with 0.1% SRB after fixation with 10% TCA and reading wells at 560 nm.Viability and proliferation of PBMC (T cells) was quantified by Alamar Blue reduction for the SAg and BT systems. For PBMC viability (referred to as PBMC Cytotoxicity within the assay endpoint names), cells were plated (75,000/well in a 96-well plate) and then chemical samples added for 1 h before addition of activators, SEB and TSST-1 (20 ng/mL final concentration each). Cells were incubated for 90 h. Then, Alamar Blue (20 uL/well) (Invitrogen, Cat DAL1100) was added for 6 h, and the plates were read with a fluorescence microplate reader at 546/580 nm (excitation/emission). For PBMC proliferation, cells were plated and activated as above but incubated for only 16 h prior to addition of Alamar Blue. Plates were read after 6 h.

| Compound | AC50 | outcome |
| --- | --- | --- |
| C=CC(=O)OCC(F)(F)C(F)F | 12.7 µM (active) and 18.4 µM (active) | – |
| OCC(F)(F)OC(F)(F)C(F)(F)OC(F)(F)C(F)(F)OC(F)(F)CO | 23 µM (active) and 22.1 µM (active) | – |
| O=S(=O)(F)C(F)(F)C(F)(F)C(F)(F)C(F)(F)C(F)(F)C(F)(F)C(F)(F)C(F)(F)F | – | inactive |
| OCC(F)(F)OC(F)(F)C(F)(F)OC(F)(F)CO | – | inactive |
| COP(=O)(CCC(=O)NCO)OC | – | inactive |
| O=C(O)C(F)(F)OC(F)(F)C(F)(F)OC(F)(F)F | – | inactive |
| OCC(F)(F)OC(F)(F)C(F)(F)OC(F)(F)C(F)(F)OC(F)(F)F | – | inactive |
| O=C(O)C(F)(OC(F)(F)C(F)(F)C(F)(F)F)C(F)(F)F (stereo not given) | – | inactive |
| CC(O)C(F)(F)C(F)(F)F (stereo not given) | – | inactive |
| O=C(O)C(F)(F)OC(F)(F)C(F)(F)OC(F)(F)C(=O)O | – | inactive |
| O=C(O)C=CC(F)(C(F)(F)F)C(F)(F)F | – | inactive |
| O=C(O)C(F)(F)C(F)(F)C(=O)O | – | inactive |
| COC(=O)C(F)(F)C(F)(F)OC(F)(C(F)(F)F)C(F)(F)OC(F)=C(F)F (stereo not given) | 4.67 µM (active) and 5.4 µM (active) | – |
| NC(=O)C(F)(F)C(F)(F)F | – | inactive |
| FC(F)(F)C(F)(C(F)(F)F)C(F)(F)C(F)(F)CC1CO1 (stereo not given) | – | inactive |
